# Measurements reported in publication PMC4336329 (PLoS ONE, 2015).
# Among all 310,000 compounds or so, about 14,000 (4.5%) showed an effect of 50% or more. Effects have a minus sign here. The full list was thinned out, with strong results kept by preference.
# Molecular target: human ether-à-go-go-related gene (hERG) potassium channel (human, UniProt Q12809)
# Assay: primary screen, population patch clamp on CHO cells stably expressing hERG; higher = less effect of the substance
# 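Also: peak tail current of the secondary pulse compared with the same well before compound.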
# human ether-à-go-go-related gene (hERG) potassium channel, sequence (Q12809 whole entry, looked up): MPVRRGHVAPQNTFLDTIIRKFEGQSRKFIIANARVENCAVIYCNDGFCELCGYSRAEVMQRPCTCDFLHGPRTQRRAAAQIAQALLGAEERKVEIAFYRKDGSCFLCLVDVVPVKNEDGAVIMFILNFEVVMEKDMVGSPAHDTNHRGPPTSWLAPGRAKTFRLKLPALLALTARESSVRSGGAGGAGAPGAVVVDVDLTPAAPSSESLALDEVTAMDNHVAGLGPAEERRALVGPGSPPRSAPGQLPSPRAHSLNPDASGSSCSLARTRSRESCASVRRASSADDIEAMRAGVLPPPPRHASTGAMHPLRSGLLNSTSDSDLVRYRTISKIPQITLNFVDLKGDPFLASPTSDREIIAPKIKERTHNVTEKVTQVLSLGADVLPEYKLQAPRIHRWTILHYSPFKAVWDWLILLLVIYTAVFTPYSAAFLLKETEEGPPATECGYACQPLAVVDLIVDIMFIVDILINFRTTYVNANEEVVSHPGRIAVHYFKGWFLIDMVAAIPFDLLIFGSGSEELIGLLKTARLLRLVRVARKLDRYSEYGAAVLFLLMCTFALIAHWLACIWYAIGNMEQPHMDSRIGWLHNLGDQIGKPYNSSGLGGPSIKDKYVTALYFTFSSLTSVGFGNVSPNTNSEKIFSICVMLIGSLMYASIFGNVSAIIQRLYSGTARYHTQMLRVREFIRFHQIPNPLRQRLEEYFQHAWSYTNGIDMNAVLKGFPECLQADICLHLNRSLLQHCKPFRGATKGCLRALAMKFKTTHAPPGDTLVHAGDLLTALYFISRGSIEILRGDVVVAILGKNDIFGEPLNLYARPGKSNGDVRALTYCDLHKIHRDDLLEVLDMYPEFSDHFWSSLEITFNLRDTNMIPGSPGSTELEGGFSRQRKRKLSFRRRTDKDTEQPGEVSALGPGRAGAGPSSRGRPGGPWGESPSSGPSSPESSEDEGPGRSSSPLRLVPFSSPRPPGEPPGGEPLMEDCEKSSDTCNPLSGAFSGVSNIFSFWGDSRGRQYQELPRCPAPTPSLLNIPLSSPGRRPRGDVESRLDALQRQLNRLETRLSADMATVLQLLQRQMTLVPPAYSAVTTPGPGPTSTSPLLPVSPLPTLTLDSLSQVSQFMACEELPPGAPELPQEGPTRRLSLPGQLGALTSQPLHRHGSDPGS
row,SMILES,"hERG current change (%, negative = inhibition) at 10uM [%]"
1,CCCCc1nc(Cl)c(C#N)c2c1CCCC2,-14.7
2,COc1ccccc1N1CCN(C(=O)CCCCCn2c(=O)[nH]c3ccsc3c2=O)CC1,-24.7
3,O=C(COC(=O)c1ccc(Br)o1)Nc1cccc(S(=O)(=O)N2CCCCCC2)c1,-14.9
4,Cc1ccc(C(=O)COC(=O)CNS(=O)(=O)c2ccc(C)cc2)cc1,12.4
5,O=C(O)COc1ccccc1Cc1ccccc1,5.22
6,Cc1nc(C)c(C(=O)Nc2cccc(C)c2C)o1,-0.939
7,COc1ccccc1/C=C/C1=NC(=C\C=C/c2ccccc2)/C(=O)O1,3.98
8,Cc1cnc(NC(=O)CN(C)S(=O)(=O)c2ccc(Cl)cc2)s1,-1.68
9,C/C=C/C(=O)N1c2ccccc2C(C)=CC1(C)C,3.41
10,O=[N+]([O-])c1ccc2[nH]cc(S(=O)(=O)N3CCN(c4cccc(Cl)c4)CC3)c2c1,16.3
11,C=CCc1cc(Cl)ccc1OCCOCCNC(C)CC.O=C(O)C(=O)O (centres unmarked),-69.2
12,CCOC(=O)C1CCN(C(=O)c2ccccc2CCc2ccccc2)CC1,-8.95
13,CCc1ccc(Nc2n[n+](-c3ccccc3)c(-c3cccc(Cl)c3Cl)s2)cc1.[Cl-],-1.43
14,O=c1cc(CSc2nnc(-c3cccnc3)n2-c2ccccc2F)nc2sccn12,-4.15
15,CCCCOC(=O)CN1C(=O)c2ccc(C(=O)OCCCC)cc2C1=O,4.54
16,CC(C)c1cc(-c2cc(-c3ccc(Cl)cc3)on2)nc(NC2CCCC2)n1,13.3
17,Cc1cccc(NC(=O)N2CCCC2)c1,12.4
18,CC1=NNC(=O)C1CCC(=O)N/N=C/C=C/c1ccccc1 (centres unmarked),1.22
19,CCOC(=O)CC(=O)CSc1ccc2nnc(-c3ccccc3)n2n1,-71.7
20,O=C(COC(=O)c1ccncc1)Nc1cc(Cl)ccc1Cl,6.07
21,COc1ccc(Cn2cc3c(-c4ccc(F)cc4)nnc-3c3cc(OC)c(OC)cc32)cc1,-88.2
22,O=C(Cn1nc(-c2ccccc2)ccc1=O)Nc1cccc(NC(=O)c2ccccn2)c1,-0.657
23,Cc1ccc2c(Cl)cc(Cl)c(OCC(=O)N3CCOCC3)c2n1,-8.28

row,SMILES,"hERG current change (%, negative = inhibition) at 10uM [%]"
1,COc1ccc(OCCOCCN2CCOCC2)cc1,5.25
2,N#Cc1ccc(CSc2nnc(-c3cccnc3)n2-c2ccccc2)cc1,-71.2
3,COc1cccc(CN2CCCC(C(=O)c3ccc4c(c3)OCO4)C2)c1OC (centres unmarked),-63.3
4,CC(=O)c1ccc(NC(=O)Nc2ccccc2)cc1,-2.03
5,Cc1ccccc1Nc1cc(C(=O)NCC2CCCO2)c2ccccc2n1 (centres unmarked),-15.6
6,C=CCNC(=O)CSc1nnc(-c2cccs2)o1,-0.265
7,Cc1ccc(Cn2nnc3c(=O)[nH]c(C4CCN(C(=O)c5cccs5)CC4)nc32)cc1,-33
8,COc1ccc(S(=O)(=O)NC(C)(C)C)cc1-c1nnc2c3ccccc3c(C)nn12,-5.05
9,CC1CCCCN1Cc1c(O)ccc2c(=O)c(-c3nc4ccccc4s3)coc12 (centres unmarked),-48
10,CC1CCc2sc(C(=O)NCCCn3ccnc3)cc2C1 (centres unmarked),-1.07
11,CCOC(=O)C1(Cc2ccccc2C)CCCN(S(C)(=O)=O)C1 (centres unmarked),16.5
12,COC(=O)CCNC(=O)CCc1ccc(S(=O)(=O)N2CCCCCC2)cc1,-12.1
13,COc1ccc(N2CCN(C(=O)COC(=O)CCc3ccccc3)CC2)cc1,-0.829
14,CCOC(=O)c1c(NC(=S)Nc2ccc(Cl)cc2)sc2c1CCN(C)C2,-74.2
15,Cn1c(SCC(=O)Nc2ccccc2C(F)(F)F)nc2c(c1=O)SCC2,-57
16,Cc1ccc(C(=O)Nc2cnc3ccccn3c2=O)cc1,-17.2
17,CC1CCCCC1NC(=O)CSc1ccc([N+](=O)[O-])cc1 (centres unmarked),-52.6
18,Cc1nc(N2CCN(c3ccccn3)CC2)c2c(C)c(C(=O)Nc3ccc(F)cc3)sc2n1,-76.4
19,O=C(c1cn(Cc2ccccc2)nc1-c1cccnc1)N1CCN(Cc2ccccc2)CC1,-33.5
20,COc1cccc(-c2nc(NCC3CCCO3)c3ccccc3n2)c1O (centres unmarked),-21.2
21,CN(CCCC(=O)NCc1ccccc1)S(=O)(=O)c1ccc([N+](=O)[O-])cc1,-65.6
22,Cc1cccc(NC(=O)c2ccc(S(=O)(=O)N3CCC(C)CC3)cc2)n1,-59.2
23,CCOc1ccc(CNC(=O)C(=O)c2cn(CC(=O)N3CCOCC3)c3ccccc23)cc1OC,17.1

row,SMILES,"hERG current change (%, negative = inhibition) at 10uM [%]"
1,O=C1NC(=O)C(Nc2cccc3ccccc23)S1 (centres unmarked),7.89
2,O=C(O)c1cc(-c2cccs2)nn1-c1cccc(Cl)c1,17.8
3,CCC(=O)c1ccc(N2CCN(C(=O)c3cccc(F)c3)CC2)c(F)c1,-41.6
4,CCOc1ncccc1C(=O)NCCc1ccc(Cl)cc1,-5.75
5,COc1ccc(C2Oc3ccccc3C3=C2C(c2cccs2)n2ncnc2N3)cc1 (centres unmarked),-52.1
6,COc1ccc(NC(=O)c2nc[nH]c2C(=O)N2CCN(c3ccccc3)CC2)cc1,3.64
7,CCCN1CCN(CCCNC(=O)Cn2nc(-c3ccc(Cl)cc3)ccc2=O)CC1,-50.8
8,O=C1Nc2ccc(S(=O)(=O)NCc3ccco3)c3cccc1c23,-16.2
9,COc1cc(CNC(=O)C2CC2)ccc1OCc1ccccc1,-11.8
10,Cc1cc2c(cc1S(=O)(=O)NCCc1ccc(Cl)cc1)OCC(=O)N2,-21.3
11,COc1cc2c(cc1O)[C@@H]1Cc3cc(O)c(OC)cc3[C@H](C2)N1C,11.3
12,Cc1nn(C)c(C)c1CCC(=O)N1CCCC(N2CCN(c3ccc(F)cc3)CC2)C1 (centres unmarked),-12.5
13,COc1ccc2cc([C@@H](C)C(=O)[O-])ccc2c1.[Na+],-2.41
14,O=C(NCc1ccco1)c1ccccc1Br,7.63
15,O=C(CN1C(=O)CSC1=O)c1ccccc1,1.83
16,Cc1cccc(-n2c(SCC(=O)Nc3nonc3C)nnc2-c2ccoc2C)c1,-78.9
17,Cl.OCCCCNCc1ccc(OCc2ccccc2Cl)cc1,-15.9
18,CCN(CC)S(=O)(=O)c1ccc(C(=O)NC2CN3CCC2CC3)cc1 (centres unmarked),25.6
19,Cc1ccc(N2C(=O)C(NC(=O)c3ccccc3F)(C(F)(F)F)C3=C2CC(C)(C)CC3=O)cc1 (centres unmarked),6.43
20,Cc1cc(C)cc(SCc2noc(C(=O)NCCCN3CCOCC3)c2C(=O)NCCCN2CCOCC2)c1,-30.4
21,Cc1ccc(NC(=O)c2ccco2)cc1NC(=O)CSc1nnc(-c2cccs2)n1C,-38
22,COc1ccc(CNc2nc3ccccc3n2CCN2CCOCC2)cc1,-64.6
23,CCOC(=O)c1c(C)c(C(=O)Nc2ccc(N(C)C)cc2)c(C)n1CC,-1.83

row,SMILES,"hERG current change (%, negative = inhibition) at 10uM [%]"
1,Cc1ccc(-n2[nH]c(C)c(C=Nc3ccc(S(=O)(=O)N4CCOCC4)cc3)c2=O)c(C)c1,-7.6
2,C/C(=N\N1CCCCC1)c1c(O)[nH]c(=O)[nH]c1=O,-11
3,COC(=O)C1=C(N)Oc2cc(C)n(CCCn3ccnc3)c(=O)c2C1c1cccc(Cl)c1 (centres unmarked),-69.7
4,O=C(CCC1CCCCC1)NNC(=O)c1cnccn1,-4.92
5,CCC(O)(CC)C(=O)N/N=C/c1cc(Br)cc(Br)c1O,-1.02
6,COc1ccc(CNC(=O)c2ccccc2SCC(=O)NCc2ccco2)cc1,-31.3
7,Cc1[nH]c2ccccc2c1C(=O)NS(=O)(=O)Nc1ccccc1,9.15
8,COCc1ccc(CN2CCCC(CCC(=O)NCc3cccc(OC)c3)C2)o1 (centres unmarked),-23.5
9,CC1=NN(C(N)=S)C(=O)C1N=Nc1cccc(Cl)c1 (centres unmarked),17.2
10,CC(C)CN(CC(C)C)CC(O)CN(c1ccccc1)S(=O)(=O)c1ccccc1[N+](=O)[O-] (centres unmarked),-51.5
11,CC(=O)Nc1ccc(S(=O)(=O)N(C)c2ccc(O)cc2)cc1,2.53
12,COc1ccc(C(=O)NCc2ccc(-c3nc4ccccc4s3)cc2)cc1,10.1
13,CC(NC(=O)CN1CCc2ccccc21)c1ccccc1 (centres unmarked),8.5
14,COc1ccc(/C=C2\SC(=S)N(CCC(=O)Nc3ccccn3)C2=O)cc1OC,26.2
15,Cc1ccc(C(=O)Nc2ncccc2O)cc1S(=O)(=O)N1CCCCC1,-14.3
16,COc1ccc2c(c1)c(C(=O)O)c(C)n2C(C)C,13.3
17,O=C(CNC(=S)N(Cc1ccccc1)Cc1cccnc1)NCCc1ccccc1,-41.3
18,COc1ccccc1N1CCN(C2CCCN(C(=O)c3cc(C)oc3C)C2)CC1 (centres unmarked),-3.28
19,COc1cccc(CNC(=O)CCC2CCCN(C(=O)c3ccoc3)C2)c1 (centres unmarked),24.9
20,Cc1c(C(=O)N/N=C/c2ccoc2)cccc1[N+](=O)[O-],9.67
